Experimental data from PMC5700166.

How the values were obtained:
Assay in all cases: protein-binding microarray (PBM); PBM: ~300 nM protein, 6 mM HEPES pH 7.8, 80 mM KCl, 0.5 mM EDTA, 0.5 mM EGTA, 6% glycerol, 35 ng/ul poly-dIdC, 1% milk, 1 h, room temperature; Ap Aiptasia and Nv Nematostella (sea anemones) / Co Capsaspora / Aq Amphimedon (sponge) / Dm Drosophila / Hu human; RHD is the Rel homology domain; high values mean tight binding
Settings in all cases: dsDNA, one strand shown
GST-Ap-NF-kB RHD = target: T1, GST-Ap-NF-kB RHD (Exaiptasia pallida (Aiptasia), UniProt A0A913YAJ5 2-422)
T1 sequence: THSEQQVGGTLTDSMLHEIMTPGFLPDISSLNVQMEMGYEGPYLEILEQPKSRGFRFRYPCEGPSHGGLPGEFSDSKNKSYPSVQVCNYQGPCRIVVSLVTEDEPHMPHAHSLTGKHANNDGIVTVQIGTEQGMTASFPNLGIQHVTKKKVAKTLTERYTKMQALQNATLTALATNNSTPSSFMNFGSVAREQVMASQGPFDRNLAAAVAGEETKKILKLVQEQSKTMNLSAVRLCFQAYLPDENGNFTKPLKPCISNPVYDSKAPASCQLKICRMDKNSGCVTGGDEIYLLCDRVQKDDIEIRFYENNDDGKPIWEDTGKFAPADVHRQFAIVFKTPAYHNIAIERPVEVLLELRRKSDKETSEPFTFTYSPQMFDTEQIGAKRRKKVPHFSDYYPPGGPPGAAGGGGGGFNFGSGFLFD

GST-Dm-Relish = target: T2, GST-Dm-Relish (Drosophila melanogaster, UniProt Q94527 99-473)
T2 sequence: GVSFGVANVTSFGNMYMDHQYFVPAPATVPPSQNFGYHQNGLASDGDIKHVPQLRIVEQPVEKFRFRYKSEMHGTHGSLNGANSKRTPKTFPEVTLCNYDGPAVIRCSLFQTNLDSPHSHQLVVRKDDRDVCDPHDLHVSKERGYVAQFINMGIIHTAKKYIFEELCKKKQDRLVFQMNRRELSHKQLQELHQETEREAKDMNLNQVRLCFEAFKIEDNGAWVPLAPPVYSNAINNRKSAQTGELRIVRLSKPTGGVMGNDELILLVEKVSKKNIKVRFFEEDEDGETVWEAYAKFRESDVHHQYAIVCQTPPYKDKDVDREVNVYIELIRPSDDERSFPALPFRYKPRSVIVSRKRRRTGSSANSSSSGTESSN

GST-Aq-NF-kB = target: T3, GST-Aq-NF-kB (Amphimedon queenslandica, UniProt A9Y5G7 2-389)
T3 sequence: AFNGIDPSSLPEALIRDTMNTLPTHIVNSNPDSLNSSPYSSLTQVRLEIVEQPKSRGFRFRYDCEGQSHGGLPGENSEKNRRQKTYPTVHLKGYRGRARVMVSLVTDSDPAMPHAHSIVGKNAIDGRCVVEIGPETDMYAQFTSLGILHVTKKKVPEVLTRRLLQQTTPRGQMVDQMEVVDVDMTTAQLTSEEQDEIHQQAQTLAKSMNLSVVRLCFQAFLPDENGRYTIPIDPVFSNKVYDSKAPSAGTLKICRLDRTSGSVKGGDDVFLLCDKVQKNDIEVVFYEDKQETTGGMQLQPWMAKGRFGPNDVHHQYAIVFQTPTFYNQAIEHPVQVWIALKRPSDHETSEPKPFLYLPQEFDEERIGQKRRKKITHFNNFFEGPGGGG

GST-Co-NF-kB = target: T4, GST-Co-NF-kB (Capsaspora owczarzaki, UniProt F1ARL5 200-546)
T4 sequence: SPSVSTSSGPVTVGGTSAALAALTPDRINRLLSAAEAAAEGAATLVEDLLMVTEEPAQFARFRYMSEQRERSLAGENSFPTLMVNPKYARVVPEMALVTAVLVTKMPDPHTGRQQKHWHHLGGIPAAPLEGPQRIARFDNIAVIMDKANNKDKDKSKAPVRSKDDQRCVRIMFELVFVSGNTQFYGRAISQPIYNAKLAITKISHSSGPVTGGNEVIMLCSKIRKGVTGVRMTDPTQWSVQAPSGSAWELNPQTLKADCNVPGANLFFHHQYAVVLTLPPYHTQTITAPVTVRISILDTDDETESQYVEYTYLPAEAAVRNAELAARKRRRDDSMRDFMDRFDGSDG

Row | Sequence | binding signal (GST-Ap-NF-kB RHD) | binding signal (GST-Dm-Relish) | binding signal (GST-Aq-NF-kB) | binding signal (GST-Co-NF-kB)
1 | CCGATTAACATCAGGAATTCCTATGATGTTAATCGGGTCTTGATTCGCTTGACGCTGCTG | 1.1 z-score | 3.7 z-score | 2.07 z-score | 
2 | CCGATTAACATCAGGGCATTCCATGATGTTAATCGGGTCTTGATTCGCTTGACGCTGCTG | 1.14 z-score | 1.84 z-score | 2.1 z-score | 
3 | CCGATTAACATCACGGGATGTCCTGATGTTAATCGGGTCTTGATTCGCTTGACGCTGCTG | 1.47 z-score | 3.42 z-score | 3.06 z-score | 
4 | CCGATTAACATCACCGGAATTTCTGATGTTAATCGGGTCTTGATTCGCTTGACGCTGCTG | 1.27 z-score | 1.58 z-score | 2.45 z-score | 
5 | CCGATTAACATCAGGAGATCCCATGATGTTAATCGGGTCTTGATTCGCTTGACGCTGCTG | 1.24 z-score | 4.37 z-score | 2.7 z-score | 
6 | CCGATTAACATCAGGGGTGCCCATGATGTTAATCGGGTCTTGATTCGCTTGACGCTGCTG | 1.69 z-score | 3.52 z-score | 1.5 z-score | 
7 | CCGATTAACATCAAGGGGGGGATTGATGTTAATCGGGTCTTGATTCGCTTGACGCTGCTG | 7.19 z-score | 5.64 z-score | 5.59 z-score | 4.35 z-score
8 | CCGATTAACATCAAGGGGGGGAATGATGTTAATCGGGTCTTGATTCGCTTGACGCTGCTG | 6.62 z-score | 4.96 z-score | 5.81 z-score | 8.37 z-score
9 | CCGATTAACATCAGGGGGGGGAATGATGTTAATCGGGTCTTGATTCGCTTGACGCTGCTG | 7.86 z-score | 5.27 z-score | 5.65 z-score | 8.84 z-score
10 | CCGATTAACATCACGGGATCTCCTGATGTTAATCGGGTCTTGATTCGCTTGACGCTGCTG | 2.16 z-score | 4.06 z-score | 3.77 z-score | 
11 | CCGATTAACATCAAGGAAATACCTGATGTTAATCGGGTCTTGATTCGCTTGACGCTGCTG | 1.2 z-score | 3.3 z-score | 3.81 z-score | 
12 | CCGATTAACATCAGCGGAATTCCTGATGTTAATCGGGTCTTGATTCGCTTGACGCTGCTG | 1.33 z-score | 2.27 z-score | 1.89 z-score | 
13 | CCGATTAACATCAGAAAATTTCCTGATGTTAATCGGGTCTTGATTCGCTTGACGCTGCTG |  | 1.75 z-score | 2.09 z-score | 
14 | CCGATTAACATCAGGAATTTACATGATGTTAATCGGGTCTTGATTCGCTTGACGCTGCTG |  | 5.41 z-score | 1.28 z-score | 
15 | CCGATTAACATCAGGTTTTTCCATGATGTTAATCGGGTCTTGATTCGCTTGACGCTGCTG |  | 2.68 z-score | 2.64 z-score | 
16 | CCGATTAACATCAGGGCAAGTACTGATGTTAATCGGGTCTTGATTCGCTTGACGCTGCTG |  | 1.44 z-score | 2.28 z-score | 
17 | CCGATTAACATCAGGAATTTTACTGATGTTAATCGGGTCTTGATTCGCTTGACGCTGCTG |  | 1.49 z-score | 1.14 z-score | 
18 | CCGATTAACATCAGGAAATCCACTGATGTTAATCGGGTCTTGATTCGCTTGACGCTGCTG |  | 2.24 z-score | 1.15 z-score | 
19 | CCGATTAACATCAAAGGAATTTCTGATGTTAATCGGGTCTTGATTCGCTTGACGCTGCTG |  | 1.13 z-score | 1.12 z-score | 
20 | CCGATTAACATCAAAAATTCCGCTGATGTTAATCGGGTCTTGATTCGCTTGACGCTGCTG |  | 1.22 z-score | 1.89 z-score | 
21 | CCGATTAACATCACGTAATTTCCTGATGTTAATCGGGTCTTGATTCGCTTGACGCTGCTG |  | 1.85 z-score | 1.14 z-score | 
22 | CCGATTAACATCAGAGGATTTCCTGATGTTAATCGGGTCTTGATTCGCTTGACGCTGCTG |  | 1.74 z-score | 1.55 z-score | 
23 | CCGATTAACATCACGTAAATTCCTGATGTTAATCGGGTCTTGATTCGCTTGACGCTGCTG |  | 1.43 z-score | 1.08 z-score | 
24 | CCGATTAACATCACAAAATTTCCTGATGTTAATCGGGTCTTGATTCGCTTGACGCTGCTG |  | 1.74 z-score | 1.72 z-score | 
